Experimental data published in PubChem BioAssay (NCATS).
Records with an inconclusive call do not appear. Calls of active or inactive are those of the source. The call rests on the fitted dose curve; in most records, active means well fitted inhibition curve with a large enough effect; inconclusive means small, poorly fitted or top-dose-only effect; inactive means flat fitted curve, though single readings scatter.

Assays:
Test in all cases: qHTS profiling for inhibitors of Plasmodium falciparum proliferation (AID 504749); further: nearly all actives have a fitted effect of over 60% in size
Settings in all cases: P. falciparum in erythrocytes, SYBR Green DNA, 72 h; series mostly up to 28.7 µM
FAB9 = test system: FAB9
How it was run: (§1)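 Each compound contacts P. falciparum-infected red blood cells for 72 h at 37 C; lysis buffer (Tris, EDTA, saponin, Triton X, SYBR Green I) is added and fluorescence measured next morning; values normalized to controls.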

HB3 = test system: HB3
How it was run: as §1

ICS = test system: ICS
How it was run: as §1

JCK = test system: JCK
How it was run: as §1

N140 = test system: N140
How it was run: as §1

P93_24 = test system: P93_24
How it was run: as §1

P94_40 = test system: P94_40
How it was run: as §1

PAD = test system: PAD
How it was run: as §1

PC15 = test system: PC15
How it was run: as §1

GB4 = test system: GB4
How it was run: as §1

Measured: Potency
Potency means the concentration at half of the fitted maximal effect.

CN(C)c1ccc(C(=C2C=CC(=[N+](C)C)C=C2)c2c(O)c(S(=O)(=O)[O-])cc3cc(S(=O)(=O)O)ccc23)cc1
not listed: GB4
inactive: all other assays above

O=C(OC1C[C@@H]2CC3C[C@H](C1)N2CC3=O)c1c[nH]c2ccccc12 (stereo partly specified)
active: ICS 10 µM
not listed: PAD | PC15 | GB4
inactive: all other assays above

CC[C@H]1OC(=O)[C@H](C)[C@@H](O[C@H]2C[C@@](C)(OC)[C@@H](O)[C@H](C)O2)[C@H](C)[C@@H](O[C@@H]2O[C@H](C)C[C@H](N(C)C)[C@H]2O)[C@](C)(O)C[C@@H](C)CN(C)[C@H](C)[C@@H](O)[C@]1(C)O
active: GB4 7.57 µM | N140 8.91 µM | P94_40 2.51 µM
inactive: FAB9 | JCK

CC/C=C\C/C=C\C/C=C\CCCCCCCC(=O)O
not listed: ICS | PAD
inactive: all other assays above

CC(C)C1=CC2=CC[C@@H]3[C@](C)(CCC[C@@]3(C)C(=O)O)[C@H]2CC1
not listed: GB4
inactive: all other assays above

CN(C)CCOc1ccc(/C(=C(/CCCl)c2ccccc2)c2ccccc2)cc1
not listed: PC15 | GB4
inactive: all other assays above

Cc1cc(-c2ccc(N=Nc3c(S(=O)(=O)O)cc4cc(S(=O)(=O)O)cc(N)c4c3O)c(C)c2)ccc1N=Nc1c(S(=O)(=O)O)cc2cc(S(=O)(=O)O)cc(N)c2c1O
inactive: FAB9 | GB4 | HB3 | JCK | PC15

O=C1c2ccccc2C(=O)C1c1ccc(Cl)cc1
not listed: ICS
inactive: all other assays above

O=C(O)CC/C=C\CC[C@@H]1[C@@H](N2CCCCC2)[C@@H](O)C[C@@H]1OCc1ccc(-c2ccccc2)cc1
not listed: ICS
inactive: all other assays above

CC1CCCCN1CCCOC(=O)c1ccccc1 (stereo unspecified)
not listed: GB4
inactive: all other assays above

O=[N+]([O-])c1c(Cl)cccc1-c1c[nH]cc1Cl
not listed: ICS | P94_40
inactive: all other assays above

O=C(O)CCC/C=C\C[C@@H]1[C@@H](/C=C/[C@@H](O)COc2cccc(C(F)(F)F)c2)[C@H](O)C[C@@H]1O
not listed: ICS | N140 | P94_40
inactive: all other assays above

Cc1cc(C(=O)NCCc2ccc(S(=O)(=O)NC(=O)NN3CCCCCC3)cc2)no1
not listed: GB4
inactive: all other assays above

O.O.O.O.O.O.O.O=S(=O)([O-])[O-].[Co+2]
inactive: P93_24 | P94_40 | PAD | PC15
active: FAB9 11.2 µM | GB4 8.49 µM | ICS 5.62 µM | JCK 12.6 µM | N140 12.6 µM

CC(C)=CCC/C(C)=C/C=C/C(C)=C/C=C/C(C)=C/C=C/C=C(C)/C=C/C=C(C)/C=C/C=C(\C)CCC=C(C)C
active: ICS 11.2 µM
inactive: FAB9 | GB4 | JCK | N140

OCCOCCOCCO
not listed: GB4
inactive: all other assays above

c1ccc2c(c1)Sc1ccccc1N2CCN1CCCC1
inactive: FAB9 | JCK
active: GB4 7.57 µM | ICS 3.98 µM | N140 7.94 µM | P93_24 7.08 µM | P94_40 7.94 µM | PAD 7.94 µM | PC15 11.2 µM

COc1ccccc1N1CCN(CCCC(=O)c2ccc(F)cc2)CC1
not listed: ICS
inactive: all other assays above

C[C@@](Cc1ccc(O)c(O)c1)(NN)C(=O)O
not listed: ICS | P94_40
inactive: all other assays above

CC(=O)[O][Al][O]C(C)=O
not listed: GB4
inactive: all other assays above

O=C(OCc1ccccc1)c1cccnc1
not listed: ICS
inactive: all other assays above

CN1C(C(=O)Nc2ccccn2)C(=O)c2sc(Cl)cc2S1(=O)=O (stereo unspecified)
not listed: ICS
inactive: all other assays above

C[C@H](CCCC(C)(C)O)[C@H]1CC[C@H]2[C@@H]3CC=C4C[C@@H](O)CC[C@]4(C)[C@H]3CC[C@]12C
active: ICS 12.6 µM
not listed: HB3 | P94_40
inactive: all other assays above

O=C1CCC(c2ccccc2)(C2CCN(Cc3ccccc3)CC2)C(=O)N1 (stereo unspecified)
not listed: GB4
inactive: all other assays above

Cc1cc(C)c(NC(=O)C[C@H](CC(=O)O)c2cccc3ccccc23)c(C(=O)N2CCC3(CCCC3)CC2)c1
not listed: ICS
inactive: all other assays above

C(=C\c1ccncc1)/c1ccccc1
not listed: HB3 | ICS | P93_24
inactive: all other assays above

CC1CCC(NC(=O)N(CCCl)N=O)CC1 (stereo unspecified)
not listed: GB4
inactive: all other assays above

Cc1c(C)c2c(c(C)c1OC(=O)CCC(=O)O)CC[C@@](C)(CCC[C@H](C)CCC[C@H](C)CCCC(C)C)O2
active: ICS 11.2 µM
not listed: HB3 | PC15
inactive: all other assays above

CN(C)CCCSc1ccccc1NC(=O)/C=C/c1ccccc1
not listed: GB4
inactive: all other assays above

COc1ccc(-c2noc(CC(=O)O)c2-c2ccc(OC)cc2)cc1
not listed: GB4
inactive: all other assays above

CN1CCCC(CN2c3ccccc3Sc3ccccc32)C1 (stereo unspecified)
active: ICS 12.6 µM | N140 8.91 µM
inactive: FAB9 | HB3 | JCK
